From the supplement of paper PMC12808144

Test system: Mel-DCC-11-R
Test: cell viability relative to DMSO control (fraction of DMSO control); higher = less cytotoxic, active = 0.8 or less
Conditions: 1 µM; 120 h; vemurafenib co-treatment 0 µM
Description: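 Same 315-drug TargetMol library at 1 µM in duplicate, 120 h, ATPlite luminescence normalised to DMSO controls, on the vemurafenib-resistant subline Mel-DCC-11-R cultured alone or with 8 µM vemurafenib co-treatment (Mel-DCC-11-R + V).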

SMILES	cell viability
N[C@@H](Cc1ccc(N(CCCl)CCCl)cc1)C(=O)O [Melphalan]	1.17 (inactive)
CCC1(c2ccc(N)cc2)CCC(=O)NC1=O (stereo not given) [Aminoglutethimide]	1.08 (inactive)
Cn1cc(C2=C(c3cn(C4CCN(Cc5ccccn5)CC4)c4ccccc34)C(=O)NC2=O)c2ccccc21 [Enzastaurin]	1.06 (inactive)
C/C=C(\C)C(=O)N[C@@H](c1ccccc1)[C@@H](O)C(=O)O[C@H]1C[C@@]2(O)[C@@H](OC(=O)c3ccccc3)[C@@H]3[C@]4(OC(C)=O)CO[C@@H]4C[C@H](O)[C@@]3(C)C(=O)[C@H](OC(C)=O)C(=C1C)C2(C)C [Cephalomannine]	0.99 (inactive)
Cc1ncc(CNC(=O)N(CCCl)N=O)c(N)n1.Cl [Nimustine Hydrochloride]	1.1 (inactive)
COC(=O)Nc1nc2ccccc2[nH]1 [Carbendazim]	0.917 (inactive)
C=C1C[C@@H]2[C@H](CC[C@]3(C)C(=O)CC[C@@H]23)[C@@]2(C)C=CC(=O)C=C12 [Exemestane]	1.09 (inactive)
Cl.N[C@@H]1C[C@H]1c1ccccc1 [Tranylcypromine (2-PCPA) hydrochloride]	0.9 (inactive)
O=P1(NCCCl)OCCCN1CCCl (stereo not given) [Ifosfamide]	0.968 (inactive)
C[C@]12CCC(=O)C(O)=C1CC[C@@H]1[C@@H]2CC[C@]2(C)C(=O)CC[C@@H]12 [Formestane]	0.922 (inactive)
NCCC(O)(P(=O)([O-])O)P(=O)([O-])O.[Na+].[Na+] [Pamidronate disodium salt]	1.02 (inactive)
O.O=P1(N(CCCl)CCCl)NCCCO1 (stereo not given) [Cyclophosphamide monohydrate]	0.857 (inactive)
NCCCNCCSP(=O)(O)O [Amifostine]	0.934 (inactive)
COc1cc([C@@H]2c3cc4c(cc3[C@H](O)[C@H]3COC(=O)[C@H]23)OCO4)cc(OC)c1OC [Podophyllotoxin]	0.575 (active)
CCC1=C[C@H]2CN3CCc4c([nH]c5ccccc45)[C@](C(=O)OC)(C2)[C@H]13 [Catharanthine]	0.906 (inactive)
O=C(O)CCCc1ccc(N(CCCl)CCCl)cc1 [Chloroambucil]	0.906 (inactive)
CC(O)(CS(=O)(=O)c1ccc(F)cc1)C(=O)Nc1ccc(C#N)c(C(F)(F)F)c1 (stereo not given) [Bicalutamide]	1.02 (inactive)
C[C@]12CC[C@@H]3c4ccc(OC(=O)N(CCCl)CCCl)cc4CC[C@H]3[C@@H]1CC[C@@H]2OP(=O)([O-])[O-].[Na+].[Na+] [Estramustine phosphate sodium]	1.01 (inactive)
O=[As]O[As]=O (stereo not given) [Arsenic oxide (3)]	0.971 (inactive)
CCCCCN(C)CCC(O)(P(=O)([O-])O)P(=O)(O)O.[Na+] [Ibandronate sodium]	0.82 (inactive)

Same assay, conditions: 1 µM; 120 h; vemurafenib co-treatment 8 µM

SMILES	cell viability
N[C@@H](Cc1ccc(N(CCCl)CCCl)cc1)C(=O)O [Melphalan]	1.11 (inactive)
CCC1(c2ccc(N)cc2)CCC(=O)NC1=O (stereo not given) [Aminoglutethimide]	1.04 (inactive)
Cn1cc(C2=C(c3cn(C4CCN(Cc5ccccn5)CC4)c4ccccc34)C(=O)NC2=O)c2ccccc21 [Enzastaurin]	1.24 (inactive)
C/C=C(\C)C(=O)N[C@@H](c1ccccc1)[C@@H](O)C(=O)O[C@H]1C[C@@]2(O)[C@@H](OC(=O)c3ccccc3)[C@@H]3[C@]4(OC(C)=O)CO[C@@H]4C[C@H](O)[C@@]3(C)C(=O)[C@H](OC(C)=O)C(=C1C)C2(C)C [Cephalomannine]	0.638 (active)
Cc1ncc(CNC(=O)N(CCCl)N=O)c(N)n1.Cl [Nimustine Hydrochloride]	0.991 (inactive)
COC(=O)Nc1nc2ccccc2[nH]1 [Carbendazim]	1.05 (inactive)
C=C1C[C@@H]2[C@H](CC[C@]3(C)C(=O)CC[C@@H]23)[C@@]2(C)C=CC(=O)C=C12 [Exemestane]	1.13 (inactive)
Cl.N[C@@H]1C[C@H]1c1ccccc1 [Tranylcypromine (2-PCPA) hydrochloride]	0.694 (active)
O=P1(NCCCl)OCCCN1CCCl (stereo not given) [Ifosfamide]	1 (inactive)
C[C@]12CCC(=O)C(O)=C1CC[C@@H]1[C@@H]2CC[C@]2(C)C(=O)CC[C@@H]12 [Formestane]	1.02 (inactive)
NCCC(O)(P(=O)([O-])O)P(=O)([O-])O.[Na+].[Na+] [Pamidronate disodium salt]	0.981 (inactive)
O.O=P1(N(CCCl)CCCl)NCCCO1 (stereo not given) [Cyclophosphamide monohydrate]	1.03 (inactive)
NCCCNCCSP(=O)(O)O [Amifostine]	1.21 (inactive)
COc1cc([C@@H]2c3cc4c(cc3[C@H](O)[C@H]3COC(=O)[C@H]23)OCO4)cc(OC)c1OC [Podophyllotoxin]	0.407 (active)
CCC1=C[C@H]2CN3CCc4c([nH]c5ccccc45)[C@](C(=O)OC)(C2)[C@H]13 [Catharanthine]	0.983 (inactive)
O=C(O)CCCc1ccc(N(CCCl)CCCl)cc1 [Chloroambucil]	1.11 (inactive)
CC(O)(CS(=O)(=O)c1ccc(F)cc1)C(=O)Nc1ccc(C#N)c(C(F)(F)F)c1 (stereo not given) [Bicalutamide]	1.12 (inactive)
C[C@]12CC[C@@H]3c4ccc(OC(=O)N(CCCl)CCCl)cc4CC[C@H]3[C@@H]1CC[C@@H]2OP(=O)([O-])[O-].[Na+].[Na+] [Estramustine phosphate sodium]	1.11 (inactive)
O=[As]O[As]=O (stereo not given) [Arsenic oxide (3)]	0.951 (inactive)
CCCCCN(C)CCC(O)(P(=O)([O-])O)P(=O)(O)O.[Na+] [Ibandronate sodium]	0.935 (inactive)
